S1P3 antag-1: antagonists of human S1P3 receptor. inhibition, % at 4.98 µM. 170,000 tested, 0.27% active. AID 485. CHO S1P3 NFAT-BLA reporter, FRET fluorescence, antagonist mode;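 active = inhibition above the plate cutoff, the mean inhibition of test wells on that plate plus 3 SD, cut at about 28% in these data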;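 also: cells challenged with S1P at its EC80 of 0.8 µM; blue over green emission ratio from cleaved BLA substrate after 4 h stimulation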
EP2 modulator: modulates human prostaglandin E2 receptor EP2 signaling; AID 940; EP2-expressing cells, cAMP HTRF FRET, PGE2 co-stimulation; P43116; induction, % at 25 µM; 260,000 tested, 0.83% active;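 active = compounds whose cAMP rise, as percent of the full-agonist control response, exceeds 60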;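 also: rat C6 glioma line stably carrying human EP2 under a CMV promoter; the protocol text gives 20 µM as final concentration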
EP2 antag: blocks the human prostaglandin E2 receptor EP2; P43116; C6 glioma cells expressing human EP2, cAMP TR-FRET; cells stimulated with saturating PGE2; inhibition, % at 25 µM; 260,000 tested, 0.52% active; AID 1422;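 active = percent inhibition above 40 after rounding to a whole number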;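 also: rat C6 glioma host cells with rolipram phosphodiesterase inhibitor present; the protocol text gives 20 µM as final concentration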
Cl transport mod: KCC2 (human) Cl- transport modulation. B-score of Tl+ flux slope (higher = more flux/activation; lower = inhibition) at 10 µM. KCC2 cells, thallium flux FluoZin-2 fluorescence. AID 1456. Q9H2X9. 190,000 tested, 2.2% active;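 active = thallium flux slope and its plate-corrected score both differing from the plate sample mean at a set confidence after two filtering rounds, in either direction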;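 also: slope of fluorescence scaled to starting intensity during 10 to 20 s after thallium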
S1P3 antag-2: human S1P3 receptor antagonism, confirmation; shares compounds with S1P3 antag-1; CHO S1P3 NFAT-BLA reporter, FRET, antagonist mode; inhibition, % at 4.98 µM; 240 tested, 30% active; AID 1429;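 active = inhibition above the hit threshold that was computed for the earlier primary screen, cut at about 30% in these data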
Each line names hits and unclear results; the compound was inactive in the other large screens (follow-up assays come after a bar, where shown). Sampled rows, rich in hits. Any-hit rate of the full collection: about 3.1%.

CCCSc1nc2c(c(=O)[nH]c(=O)n2C)n1C/C=C(/C)Cl	none (no result: S1P3 antag-1, Cl transport mod)
O=[N+]([O-])c1c(NCc2ccco2)ccc2nonc12	S1P3 antag-1 106 | S1P3 antag-2 inactive
S=C(Nc1ccccc1)N1N=C(c2cccs2)CC1c1cccs1 (configuration not stated)	S1P3 antag-1 30 | S1P3 antag-2 inactive
CCN1/C(=C/c2ccc3cc(C)ccc3[n+]2CC)Sc2ccccc21	S1P3 antag-1 33, EP2 antag 55 | S1P3 antag-2 34
O=c1nc(Nc2ccccc2)oc2ccccc12	none
Cc1ccc2c(c1)[nH]c1c(N3CCN(Cc4ccccc4)CC3)ncnc12	none
COc1cccc(CNC(=O)CCCCCn2c(=S)[nH]c3ccc(N4CCOCC4)cc3c2=O)c1	S1P3 antag-1 64 | S1P3 antag-2 inactive
O=C(Nc1ccc(OC(F)F)c(Cl)c1)C(c1ccccc1)c1ccccc1	S1P3 antag-1 50 | S1P3 antag-2 59
CCOc1nc(-c2ccc(Cl)cc2)nc2ccccc12	S1P3 antag-1 39 | S1P3 antag-2 inactive
Cc1nn2c(NCCCO)c3c(nc2c1-c1cccs1)CCCC3	none (no result: S1P3 antag-1, EP2 antag, Cl transport mod)
CN1[C@@H](C(=O)Nc2cc(Cl)ccc2O)C[C@@H](c2cccs2)NS1(=O)=O	none (no result: S1P3 antag-1, EP2 antag, Cl transport mod)
CCN1/C(=C/c2sc(-c3ccccc3C)c[n+]2C)Sc2ccccc21	S1P3 antag-1 36 | S1P3 antag-2 38
COc1ccc(CN2CCc3c(nc(N4CC(C)OC(C)C4)[nH]c3=O)C2)c(O)c1 (configuration not stated)	none (no result: S1P3 antag-1, EP2 antag, Cl transport mod)
Cc1cccc(C)c1Nc1nnc(SCC(=O)c2ccc(Br)s2)s1	none
CC1(C)CC(N(Cc2cccnc2)Cc2ccccc2F)CC(C)(C)N1	none (no result: S1P3 antag-1, Cl transport mod)
Cc1ccc(-c2nc(NC(=O)c3nn(C)cc3[N+](=O)[O-])sc2C)cc1	none (no result: S1P3 antag-1)
O=C(NC1CCCCC1)N(Cc1ccccc1)Cc1ccco1	none (no result: Cl transport mod)
O=C(c1ccco1)N1CCN(S(=O)(=O)/C=C/c2ccccc2)CC1	S1P3 antag-1 30 | S1P3 antag-2 inactive
CSc1nc2c(c(=O)n(C)c(=O)n2C)n1Cc1cccc2ccccc12	none (no result: S1P3 antag-1, Cl transport mod)
Cc1ccc(C)c(S(=O)(=O)N/N=C/c2ccc(N3CCOCC3)cc2)c1	S1P3 antag-1 30 | S1P3 antag-2 inactive
CCN1/C(=C/c2ccc3cc(C)ccc3[n+]2CC)Sc2cc(C)c(C)cc21	S1P3 antag-1 31, EP2 antag 76 | S1P3 antag-2 inactive
COc1ccc(-n2c(C)nc3sc4c(c3c2=O)CCC4)cc1	S1P3 antag-1 103 | S1P3 antag-2 inactive
Cc1nc(C(C)NC(=O)CCc2nnc(-c3ccsc3)o2)cs1 (configuration not stated)	S1P3 antag-1 38 | S1P3 antag-2 inactive
Cc1cc2c(cc3c(=O)n(CC(=O)NCCCc4ccccc4)nc(C)n32)s1	none (no result: S1P3 antag-1, EP2 antag, Cl transport mod)
O=C(O)CC(CC(=O)Nc1ccc(F)c(Cl)c1)c1ccc(Cl)cc1Cl (configuration not stated)	S1P3 antag-1 59 | S1P3 antag-2 inactive
COc1ccc(C(=O)N2CCN(Cc3ccco3)CC2)cc1OC	none (no result: S1P3 antag-1, Cl transport mod)

Bioassay records as filed in PubChem.
